According to PubChem BioAssay (NCATS):
Records with an inconclusive call do not appear. Activity calls are given as the source filed them. Calls follow the shape of the dose curve; as a rule, active = well fitted inhibition curve with a large enough effect; inconclusive = small, poorly fitted or top-dose-only effect; inactive = flat fitted curve, though single readings scatter.

Experiments:
[1] = molecular target: Glutathione peroxidase 1 (Homo sapiens) (UniProt P07203); experiment: Primary qHTS Assay for Inhibitors of Recombinant Selenoprotein Glutathione Peroxidase 1 (GPX1) (AID 1845191); also: nearly all actives have a fitted effect of over 65% in size
In short: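 GPX1 10 nM, GR 100 nM, GSH 1 mM, NADPH 0.5 mM, CHP 0.5 mM (final). 30-min cpd preincubation, RT. Ex340/Em450 read t=0, t=15 min.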

[2] = molecular target: Phospholipid hydroperoxide glutathione peroxidase GPX4 (Homo sapiens) (UniProt P36969); experiment: Primary qHTS Assay for Inhibitors of Recombinant Selenoprotein Glutathione Peroxidase 4 (GPX4) (AID 1845192); also: nearly all actives have a fitted effect of over 65% in size
In short: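 qHTS, GR-coupled: GPX4 200 nM + cpd 30 min RT → GSH 1 mM, NADPH 0.5 mM, GR 100 nM → CHP 0.5 mM start; fluor 340/450 at t0 and t15 min; no-enzyme wells as control.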

[3] = molecular target: Luciferin 4-monooxygenase (Photinus pyralis) (UniProt P08659); experiment: Primary firefly luciferase (FLuc) qHTS assay for identification of artifact compounds. (AID 1845220); also: nearly all actives have a fitted effect of over 60% in size
In short: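 qHTS, 15 min compound preincubation with substrate (10 uM luciferin, 10 uM ATP) at RT, then 10 nM FLuc; 5 min; luminescence; % inhibition vs no-enzyme/DMSO controls, 4-parameter Hill fit.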

[4] = test system: Nanoluciferase (engineered Oplophorus gracilirostris luciferase); experiment: Primary Nanoluciferase (NLuc) qHTS assay for identification of artifact compounds. (AID 1845222); also: series mostly up to about 54 µM
In short: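 Luminescence read-out of secreted NLuc in S16 cell conditioned medium (1:55); compounds tested with 15 min RT preincubation, then Nano-Glo substrate 1:100, 5 min. % inhibition vs no-enzyme and DMSO controls, 4-parameter Hill fit.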

Measured: Potency

Sequence of Glutathione peroxidase 1 (Homo sapiens) (P07203 whole entry, looked up): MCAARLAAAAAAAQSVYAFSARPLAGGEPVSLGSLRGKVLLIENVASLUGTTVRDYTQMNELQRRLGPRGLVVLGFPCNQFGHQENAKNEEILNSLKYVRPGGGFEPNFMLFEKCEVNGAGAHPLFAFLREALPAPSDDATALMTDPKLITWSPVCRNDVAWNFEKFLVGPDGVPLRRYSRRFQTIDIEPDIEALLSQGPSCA
Sequence of Phospholipid hydroperoxide glutathione peroxidase GPX4 (Homo sapiens) (P36969 whole entry, looked up): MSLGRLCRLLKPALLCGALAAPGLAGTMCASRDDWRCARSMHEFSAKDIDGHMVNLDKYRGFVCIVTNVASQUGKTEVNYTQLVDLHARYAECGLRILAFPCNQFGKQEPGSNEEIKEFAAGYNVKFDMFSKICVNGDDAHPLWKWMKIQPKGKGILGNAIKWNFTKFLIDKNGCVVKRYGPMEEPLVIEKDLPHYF

O=C(NO)c1cnc(N2CCN(S(=O)(=O)c3ccc4ccccc4c3)CC2)nc1
inactive: [1] | [2] | [3] | [4]

CC(=O)O[C@@H]1C2=C(O)C(=O)[C@](C)(OC(C)=O)C(=O)C2=CO[C@@]12O[C@@H](C)CC[C@H]2OC(C)=O
inactive: [1] | [2] | [3] | [4]

CC(C)c1cccc(C(C)C)c1NC(=O)Nc1ccc(Sc2ccc([N+](=O)[O-])cc2)cc1
inactive: [1] | [2] | [3] | [4]

CO[C@H]1C[C@@H]2CC[C@@H](C)[C@@](O)(O2)C(=O)C(=O)N2CCCC[C@H]2C(=O)O[C@H]([C@@H](C)C[C@@H]2CC[C@@H](O)[C@H](OC)C2)CC(=O)[C@H](C)/C=C(\C)[C@@H](O)[C@@H](OC)C(=O)[C@H](C)C[C@H](C)/C=C/C=C/C=C/1C
inactive: [1] | [2] | [3] | [4]

C[C@@H]1CC[C@@]23CC[C@]4(C)[C@@](C=CC5[C@@]6(C)CC[C@H](O)C(C)(C)C6CC[C@]54C)(OC2=O)C3[C@H]1C (some centres not stated)
inactive: [1] | [2] | [3] | [4]

C=C(C(=O)OC[C@H]1O[C@@H](OC(=O)/C=C/c2ccccc2)[C@H](O)[C@@H](O)[C@@H]1O)C(O)CO (some centres not stated)
inactive: [1] | [2] | [3] | [4]

NC(=O)N1CCC(CC(=O)N2CCC(C3c4ncc(Br)cc4CCc4cc(Cl)cc(Br)c43)CC2)CC1 (configuration not stated)
inactive: [1] | [2] | [3] | [4]

CN1CCN(C2=Nc3ccccc3Nc3ccc(Cl)cc32)CC1
inactive: [1] | [2] | [3] | [4]
